The structures appear in SMILES notation. Values joined by “and” are separate entries in the source; they are usually repeats but may differ in a detail not shown here. Identical values can stand only once. Hit rate of the full screen: of about 67,000 compounds, about 40 (0.06%) showed an effect of 50% or more. This excerpt belongs to a sample that is enriched for strong results.

This experiment concerns the target T1, Coenzyme A biosynthesis bifunctional protein CoaBC (Mycobacterium tuberculosis (strain ATCC 25618 / H37Rv)) (UniProt P9WNZ1).
T1 sequence (whole entry): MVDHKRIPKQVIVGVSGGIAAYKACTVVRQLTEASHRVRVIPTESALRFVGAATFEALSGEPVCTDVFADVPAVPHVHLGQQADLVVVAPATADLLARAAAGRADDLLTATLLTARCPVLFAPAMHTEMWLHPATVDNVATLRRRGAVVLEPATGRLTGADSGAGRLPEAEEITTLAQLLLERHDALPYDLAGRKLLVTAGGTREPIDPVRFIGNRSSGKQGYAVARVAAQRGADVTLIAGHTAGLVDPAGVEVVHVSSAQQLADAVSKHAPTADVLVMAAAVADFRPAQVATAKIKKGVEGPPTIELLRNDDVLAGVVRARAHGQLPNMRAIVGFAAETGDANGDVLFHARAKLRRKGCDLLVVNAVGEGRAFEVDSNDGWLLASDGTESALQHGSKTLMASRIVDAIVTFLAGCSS
Briefly: Biomol Green assay for MtCoaBC inhibitor, OD650 read. Type of experiment: functional. Details: scale not given: in the data most compounds retested in dose-response had high values. The following applies: 30 µM.
Consider `Cc1nc(-c2ccc(CC(=O)N3CCNC(=O)C3)cc2)cs1`, for which the Percent Effect was -8.27%.
With `O=C(NC1CCC1)[C@@H]1C[C@@H]2CCN(Cc3ccncc3)C[C@H]2O1` the figure was 4.7%; with `O=C(NCC1CC1)[C@@H]1C[C@@H]2OCCN[C@@H]2C1`, -1.96%.
Regarding `Cc1cnn(CC2CCCN2Cc2ncc(-c3ccccc3)o2)c1` (configuration not stated), the Percent Effect came to 2.73%.
The value for `CCc1cnc(N2C[C@H]3CN(Cc4ccc(OC)cc4)C(=O)[C@H]3C2)nc1` was -3.75%; that for `Cc1cc(CN2C[C@@H]3CCCO[C@@H]3[C@H](N(C)C(C)C)C2)no1` was 9.94%; that for `O=C(c1ccsc1)N1CCO[C@@H]2CN(Cc3cccs3)C[C@@H]2C1` was -4.58%.
On to `CN(Cc1cnccn1)C(=O)[C@@]12CNC[C@@H]1CN(Cc1ccccc1)C2`, for which the Percent Effect stood at 2.15%.
The value for `CNC(=O)[C@H]1C[C@@H]2CN(S(=O)(=O)c3ccc(C)cc3)C[C@@H]2N1C` was 1.63%; that for `O=C(NC1CCN(C2CC2)CC1)c1cn(-c2ccc(Cl)cc2)nn1` was 3.19%; that for `Cn1cc(CN2C[C@H]3CCC[C@@H](CNc4ncccn4)[C@H]3C2)cn1` was -2.24%.
The value for `CC(C)N(Cc1ccc(Cl)c(Cl)c1)C(=O)CCn1cncn1` was 5.9%; that for `COCC(C)N1CCN(CCc2ccc3c(c2)CCO3)CC1` (configuration not stated) was 4.17%.
For the compound `Cc1cc(NC(=O)C2CCN(c3nnc(C)c(C)c3C#N)CC2)no1`, the Percent Effect was 2.42%.
With `c1cnc(N2CCO[C@H]3[C@H](OCC4CCOCC4)CC[C@@H]32)nc1` the figure was 1.73%.
The value for `CCN1C[C@H]2CCN(C(=O)NC)CC[C@H]2S1(=O)=O` was 8.02%.
The value for `Cc1noc(C)c1C(=O)N1CC[C@H]2C[C@@H](c3ccncn3)O[C@@H]2C1` was -0.386%; that for `CN1CCN(C[C@H]2OC[C@@H]3CCN(Cc4ccsc4)C[C@@H]32)CC1` was -5.68%; that for `COC1CCN(CCNC(=O)NCC(C)c2cccc(C)c2)CC1` (configuration not stated) was -16.8%.
As for `CCOCCN1CCN(CCc2ccc3c(c2)CCO3)CC1`, the Percent Effect stood at -14.1%.
With `O=S(=O)(CCCn1cncn1)Cc1ccccc1Cl` the figure was 0%; with `COc1cc(O)cc2c1C(=O)CC(c1ccc(O)cc1)O2` (configuration not stated), 65.2% and 48.7%.
Consider `CO[C@@H]1CN(Cc2scnc2C)[C@@H]2CCCO[C@@H]21`, for which the Percent Effect came to -51.5%.
With `Cn1cccc1C(=O)N1CC[C@H]2C[C@@H](c3ccncn3)O[C@@H]2C1` the figure was 1.03%; with `Cc1cccc(CN2CC[C@@H]3[C@@H]2CCN3C(=O)c2cnoc2C)n1`, 8.49%.
With `Cc1cccc(CN2C[C@@H]3OCCN(C)[C@@H]3C2)n1` the figure was 4.44%; with `CCCc1cc(C(=O)N2C[C@H]3CC=C(C)C[C@H]3C2)ccn1`, 2.3%; with `Cc1ccc(N2C[C@H]3CCC[C@@H](CN4CCOCC4)[C@H]3C2)nn1`, 4.17%.
Regarding `COc1ccc(CN2CCCC2)cc1Oc1ccc2c(c1)CC(CN)O2` (configuration not stated), the Percent Effect was 4.1%.
Regarding `Cc1ccc(CN2CCC3(CC2)CC3CN(C)Cc2cccnc2)o1` (configuration not stated), the Percent Effect was found to be -31.5%.
The value for `Fc1cccc(O[C@@H]2C[C@H]3CN(Cc4ccccn4)CCN3C2)c1` was 0.483%; that for `CN(Cc1ccco1)[C@@H]1CN(Cc2ccsc2)C[C@@H]2CCCO[C@@H]21` was 5.46%; that for `O=C(c1ccc[nH]1)N1C[C@H]2CN(Cc3cccc(F)c3)C(=O)[C@H]2C1` was 8.74%.
Take `O=C(NCC1CC1)[C@@H]1CCO[C@@H]2CCN(c3ncccn3)C[C@@H]21`: the Percent Effect was 0.323%.
The value for `COc1ccc(-n2cc(CNC(=O)c3ccccn3)nn2)cc1` was 6.21%.
With `Cc1cn[nH]c1C1COCCN1Cc1ccsc1` (configuration not stated) the figure was -1.45%; with `O=C(O)c1cc(-n2cc3c(n2)CCC3)cc(S(=O)(=O)N2CCOCC2)c1`, -5.92%.
With `Cc1cc(CN2CCCC2)cc(Oc2ccc3c(c2)CC(CN)O3)c1` (configuration not stated) the figure was 3.85%; with `CNC(=O)[C@H]1C[C@@H]2CN(Cc3cccnc3OC)C[C@@H]2N1C(C)C`, 1.06%; with `COc1cnc(N2CCN(C)CC2)nc1-c1ccnn1C`, 5.52%.
In the case of `CCOCC1CN(C(=O)N2CCCC2)Cc2cnn(C)c21` (configuration not stated), the Percent Effect is -2.1%.
`CCc1ncncc1C(=O)NCCNS(=O)(=O)c1ccc(C)cc1`: the Percent Effect was 3.17% and 20.9%.
With `Cc1cc(C(=O)NC2CCN(c3ncccc3C#N)CC2)no1` the figure was -0.609%; with `CC1CCN(C[C@H]2CN3CC[C@H]2C[C@@H]3CNC(=O)c2ccco2)CC1`, -15.2%.
With `Cc1ccc(-n2cc(S(=O)(=O)Nc3cccc(C(=O)O)c3C)cn2)cc1` the figure was 0.726%; with `Cc1cccc(CN2C(=O)C[C@H]3[C@@H]2CCN3Cc2ccc(F)cc2)n1`, 9.41%; with `COC1CCN(CCNC(=O)NC(C)c2cccc(Cl)c2)CC1` (configuration not stated), -0.455%.
With `COCC(=O)NC(CC(C)C)c1nc2cccnc2n1C` (configuration not stated) the figure was -0.123%; with `Cc1ccc(S(=O)(=O)NCCNC(=O)c2cncnc2C)cc1`, 5.91%; with `CN(C)C(C(=O)N1CCC(CCO)CC1)c1ccccc1F` (configuration not stated), 10.1%.
Regarding `c1csc(CN2CCO[C@H]3[C@H](OCCN4CCCC4)CC[C@@H]32)n1`, the Percent Effect came to 5.46%.
The value for `CC(=O)Nc1ccc(Oc2ccc(CN3CCCC3)cc2F)cc1` was 9.5%; that for `Cc1ccc(NC2(C(=O)N3CCn4cncc4C3)CCCCC2)cc1C` was 4.82%; that for `CN1CCCCC1c1cncc(N2CCC(O)CC2)n1` (configuration not stated) was -0.526%.
`O=C(NCC1CCOCC1)[C@@H]1C[C@@H]2[C@@H](CCN2Cc2ccoc2)O1`: the Percent Effect is 2.96%.
Take `O=C(N1CCCO1)[C@@]12CCO[C@@H]1CCN(Cc1ccsc1)C2`: the Percent Effect worked out at -8.02%.
As to `CC(NC(=O)CN1CCCC1=O)c1ccc(Cl)s1` (configuration not stated), the Percent Effect is -0.806%.
The value for `O=C(c1ccco1)N1CC[C@@H]2[C@H]1CCC(=O)N2c1ccccc1` was 3.58%.
The value for `COCCC(=O)N1C[C@H]2CC[C@@H]1CN(C1Cc3ccccc3C1)C2` was 2.15%.
Regarding `O=C(NCCc1cccs1)[C@H]1CO[C@H]2CCN(C3CCC3)C[C@H]2C1`, the Percent Effect is 6.17%.
With `Cc1nonc1C(=O)N1CC[C@@]2(O)CCN(C3CCCCC3)C[C@H]2C1` the figure was 10.8%; with `COCCN1C(=O)[C@]2(CC[C@@H]3CN(S(=O)(=O)CC(C)C)C[C@@H]32)N=C1C`, -3.81%; with `CCC1=N[C@@]2(CC[C@@H]3CN(S(=O)(=O)CC)C[C@@H]32)C(=O)N1CC(C)C`, 2.92%.
With `O=C(C1CCOCC1)N1CCN2C(=O)N(Cc3ccc(F)cc3)C[C@H]2C1`, the Percent Effect was 12%.
The value for `Cc1ncsc1CN1C[C@@H]2COC[C@]2(COc2ccc(C#N)cn2)C1` was 2.8%; that for `O=C1COC2(CCN(Cc3ccoc3)CC2)CN1CCn1cccn1` was -3.75%.
The value for `Nc1cc(O)nc(CCNC(=O)CC[C@@H]2CCCN3CCCC[C@H]23)n1` was -3.91%.
